Screening results from PubChem.
Most compounds without a hit are left out; they make up all but 3% or so of the library.
Sm TGR inh = S. mansoni TGR enzyme inhibition; Q962Y6; purified TGR, DTNB reduction, TNB absorbance 405 nm; Potency, µM (series often up to 114 µM), without a hit: at the highest dose activity change, negative = inhibition, actives largely listed as inhibitors; 360,000 tested, 3% active; AID 485364; active = well fitted inhibition curve with a large enough effect; inconclusive = small, poorly fitted or top-dose-only effect; inactive = no such curve, though single readings can be large or run the other way; also: % is scaled to controls: 0 for no effect and ±100 for the full control effect; nearly all actives have a fitted effect of over 60% in size
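Kinetic colorimetric format: TGR-catalysed, NADPH-driven DTNB reduction monitored via TNB absorbance. Enzyme dispensed at 20 nM; compound exposure 15 min at room temperature before reaction start.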
SARS PLP yeast = blocks SARS-CoV papain-like protease in a yeast assay. S. cerevisiae expressing SARS-CoV PLpro, growth rescue. Potency, µM (series often up to 32.9 µM), for inactives: at the highest dose activity, positive = growth rescue, most hits filed as activators. 330,000 tested, 0.19% active. AID 485353; calls by dose curve; also: 0% is about no effect; nearly all actives have a fitted effect of over 55% in size
Active calls of the source: *; ? = inconclusive; nt = not tested or not shown; [ ] = remark or other dose. Potency is read from the fitted curve at half-maximal effect.

SMILES	Sm TGR inh	SARS PLP yeast
Cc1ccc2nc(/C(C#N)=C\c3ccc(N4CCOCC4)o3)[nH]c2c1	?	3%
Cc1ccc(C)c(OCCn2c(CCNC(=O)C3CCCCC3)nc3ccccc32)c1	0%	nt
O=C(CCN1CCC(c2ccccc2)C1)c1cccs1 (centres undefined)	-54%	-2%
c1ccc(C2[C@H]3CN(CC4CCCCC4)[C@H](c4ccccc4)C34CC2(c2ccccc2)C4)cc1 (some centres undefined)	-28%	-4%
N#C/C(=C/c1ccc(N2CCCCCC2)o1)c1ccc(Cl)cc1	?	-27%
CCOc1cc(/C=N/Nc2ncnc(Cl)c2N)ccc1O	-26%	-14%
COc1ccccc1-n1c(CCC(=O)O)ccc1-c1ccccc1	28µM*	-7%
CCCC(=O)NC(c1ccc(OC)cc1)c1ccc2cccnc2c1O (centres undefined)	-12%	-4%
CC(=O)N1CCN(c2ccc(S(C)(=O)=O)cc2[N+](=O)[O-])CC1	-10%	1%
COC(=O)C1=C(C)N(CCc2ccccc2)C(=O)/C1=C\c1ccco1	45µM*	-30%
O=C(c1ccc(S(=O)(=O)Cc2ccccc2Cl)c([N+](=O)[O-])c1)N1CCOCC1	11µM*	-2%
CCC(=O)Nc1cccc(NC(=S)NC(=O)c2cccs2)c1	25µM*	-4%
Cn1c(Cc2csc(N)n2)nnc1SCC(=O)NC1CCCCC1	40µM*	-5%
Cc1ccc(CNc2ncnc3onc(C)c23)cc1	14%	nt
COc1ccc(S(=O)(=O)c2c(Nc3ccc(F)cc3)sc(C(=O)c3ccc4c(c3)OCO4)c2N)cc1	-1%	nt
CN(C)c1ccc(N2C(=O)CC(Sc3ccccc3C(=O)O)C2=O)cc1 (centres undefined)	28µM*	-92%
COc1ccc(CNC(=S)Nc2cccc(C)c2)cc1	-30%	29%
N#CCCn1cc(/C=N/O)c(-c2ccc(Cl)cc2)n1	15%	6%
CSc1nn(Cc2cccc(Cl)c2)c(N(C(C)=O)C(C)=O)c1S(=O)(=O)c1ccccc1	-22%	nt
Cc1ccc(N2CC(NC(=O)C3CCCCC3)CC2=O)cc1 (centres undefined)	9%	nt
O=C1CC(/C=C/c2ccco2)=Nc2ccccc2N1	45µM*	2%
CCOC(=O)c1ccc(N2CSC3=C(C#N)C(c4cccs4)CC(=O)N3C2)cc1 (centres undefined)	0%	6%
CCCOC(=O)c1cccc(NC(=O)c2c(-c3ccccc3Cl)noc2C)c1	12%	nt
N#CCCn1cc(C=C(C#N)C#N)c(-c2ccc(Cl)cc2)n1	1.3µM*	-1%
O=C1NC(=O)C(=Cc2ccc(-c3cc(Cl)ccc3[N+](=O)[O-])o2)C(=O)N1	32µM*	1%
SMILES	Sm TGR inh	SARS PLP yeast
CC(=C\C(=O)O)/C(=C/c1ccco1)C(=O)O	?	0%
Cc1noc(C)c1C(=O)Nc1c(F)cc(F)cc1Br	-2%	4%
O=[N+]([O-])c1ccc(O)c(-c2ccnc3cc(-c4ccccc4)nn23)c1	-5%	nt
COc1cc(NS(=O)(=O)c2ccc(NC(=S)NC(=O)c3ccc(F)c(F)c3)cc2)nc(OC)n1	22µM*	-1%
O=C(CBr)N1CCc2ccccc2C(c2ccccc2)C1 (centres undefined)	3.5µM*	-2%
CCOC(=O)C1=C(c2ccccc2)OC(N)=C(C#N)C1c1cccs1 (centres undefined)	45µM*	7%
CCN(CC)S(=O)(=O)c1ccc(-c2ccc(S(=O)(=O)N(CC)CC)cc2)cc1	-11%	1%
COc1ccccc1NC1=C(NC(C)=O)C(=O)c2ccccc2C1=O	4µM*	-4%
O=C(NC1CC(=O)N(c2cccc(F)c2)C1)c1ccc(Br)o1 (centres undefined)	-3%	nt
Cc1oc(-c2ccc3ccccc3c2)nc1CN(C)C(C)c1ccncn1 (centres undefined)	50µM*	1%
COCCn1c(C)cc(O)c(C(c2ccc(F)cc2)N2CCC(C)CC2)c1=O (centres undefined)	10µM*	nt
COc1ccc(-c2ccc(CCC(=O)O)n2CC(=O)Nc2cccc(OC)c2)cc1	?	2%
COc1ccc(/C=C/C(=O)c2ccc(OC)cc2OC)cc1	-13%	-5%
Cc1cc(SCC(=O)NC(=O)NCc2ccco2)nc2ccccc12	40µM*	-4%
O=C(O)c1cccc(Nc2cc(Cl)c3nonc3c2[N+](=O)[O-])c1	0.35µM*	1%
CCOC(=O)C1CCN(C(=O)COC(=O)c2cccc(F)c2)CC1	2%	0%
CCCCNC(=O)c1[nH]c2ccccc2c1Sc1ccc(C)cc1	2%	nt
CCS(=O)(=O)c1nc2ccccc2n1CC(=O)Nc1ccccc1C(=O)OC	-5%	nt
CCc1cccc2c(C(=S)N3CCCC3)c[nH]c12	-5%[57.1 µM]	0%
CC(C)c1ccc(C2=NC(c3ccncc3)=Nc3ccc(F)cc3N2)cc1	-1%	nt
CCCN1CNC(=S)N(c2ccc(C(=O)OCC)cc2)C1	-11%	5%
CCOC(=O)C1CCCN(Cc2cc(OC)c(O)c(OC)c2)C1 (centres undefined)	16µM*	4%
COc1cccc(Oc2nnnn2-c2ccccc2)c1	0%	1%
COc1ccc(CNC(=O)C2CCN(S(=O)(=O)N3CCCC3)CC2)c(OC)c1	0%	-12%
COc1ccc(N2C(=O)CC(Sc3nnnn3-c3ccc(F)cc3)C2=O)cc1 (centres undefined)	nt	-6%
SMILES	Sm TGR inh	SARS PLP yeast
COC(=O)CCC(=O)OC1(C)C(=O)C=C2C=C3CCCN3C=C2C1=O (centres undefined)	?	0%
O=c1[nH]c(=O)n(Cc2ccco2)c(O)c1C=NCc1ccco1	25µM*	0%
O=[N+]([O-])c1cc(S(=O)(=O)NCCN2CCOCC2)ccc1Sc1nnnn1-c1ccccc1	18µM*	17%
CC1=Nc2cc(C(=O)NCc3ccccc3Cl)ccc2Sc2c(C)ccc(C)c21	-4%	nt
O=C(Nc1ccccc1)N(Cc1c[nH]c2ccccc12)C1CCCCCC1	-9%	nt
COc1c(Cl)cc(Cl)cc1C(=O)Nc1cccc(-c2nc3ccccc3o2)c1C	-9%	nt
O=C1CCCC(O)=C1C1C2=C(CCCC2=O)OC2=C1C(=O)CCC2	-6%[57.1 µM]	1%
CCN1CCc2c(sc(-n3cccc3)c2C(C)NC(=O)Nc2ccc(C(=O)OC)cc2)C1 (centres undefined)	-19%	nt
COc1ccccc1-c1ccc(/C=C2/C=C(C)OC2=O)o1	?	-10%
CCC1CCCCN1C(=O)CSc1nc2c([nH]c3ccccc32)c(=O)n1-c1ccc(OC)cc1 (centres undefined)	-5%	nt
Oc1ccccc1Oc1ncc(Br)c(Cl)n1	35µM*	-2%
CC(C)c1ccc(OCC(=O)Nc2c(C(=O)c3ccc(F)cc3)oc3ccccc23)cc1	0%	nt
O=C(NCC(c1cccs1)N1CCOCC1)c1ccc(Br)o1 (centres undefined)	25µM*	nt
